Molecules are shown by their SMILES. Compounds without any hit were thinned out: in the full panel of roughly 83,000, 20% have a hit.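 Single-concentration screen, 48 h exposure, 96-well plates. Endpoint: percent growth. Below 10 = active.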 A number with no mark means an inactive call. Activity calls are given as the source filed them.

Common to all, as to assay: NCI-60 one-dose screen, 48 h (100 = growth as untreated, 0 = no growth, -100 = all killed)
The subject of experiment [1] is SK-MEL-2 melanoma. The settings on record: 10 µM unless noted.
Experiment [2] deals with EKVX NSCLC. The settings on record: 10 µM unless noted.
Experiment [3] deals with SN12C renal. The conditions noted are these: 10 µM unless noted.
For experiment [4], the system named is UO-31 renal. The settings on record: 10 µM unless noted.
Experiment [5] relates to ACHN renal. The settings on record: 10 µM unless noted.
The test system of experiment [6] is CAKI-1 renal. The settings on record: 10 µM.
Experiment [7] has as its system A498 renal. The conditions noted are these: 10 µM unless noted.
The test system of experiment [8] is CCRF-CEM leukemia. The conditions noted are these: 10 µM unless noted.
For experiment [9], the system named is MOLT-4 leukemia. The settings on record: 10 µM unless noted.
Experiment [10] has as its system SR leukemia. The settings on record: 10 µM unless noted.
The subject of experiment [11] is RPMI-8226 leukemia. The conditions noted are these: 10 µM unless noted.
For experiment [12], the system named is OVCAR-8 ovarian. The settings on record: 10 µM unless noted.
The test system of experiment [13] is OVCAR-5 ovarian. The settings on record: 10 µM unless noted.
The subject of experiment [14] is OVCAR-4 ovarian. The conditions noted are these: 10 µM unless noted.
Experiment [15] relates to SK-OV-3 ovarian. The conditions noted are these: 10 µM unless noted.
Experiment [16] relates to IGROV1 ovarian. The conditions noted are these: 10 µM unless noted.
The test system of experiment [17] is OVCAR-3 ovarian. The conditions noted are these: 10 µM unless noted.
Experiment [18] relates to HS 578T breast. The conditions noted are these: 10 µM unless noted.
Experiment [19] relates to NCI/ADR-RES ovarian. The settings on record: 10 µM unless noted.
The subject of experiment [20] is TK-10 renal. The conditions noted are these: 10 µM unless noted.

With `COc1cc(/C=N/n2cnc3oc(-c4ccccc4)cc3c2=N)cc(CN2CCOCC2)c1O`, the growth in experiment [1] is 104%; in [2], 89.9%; in experiment [3], 72.4%; in [4], 74%; in experiment [5], 28%; in experiment [6], 43.7%. The growth was 53.8% in experiment [7]; 26.2% in [8]; 52.9% in experiment [9]; 32% in [10]; 27.5% in experiment [11]; 60.4% in [12]. Further, the growth in [13] was 84.2%; in [14], 72.6%; in [15], 68.4%; in experiment [16] it was 21.7%; in experiment [17], 108%; in [18] it was 14.8%. In addition, the growth in experiment [19] was 72.5%.

With `CCCC(=O)NC(c1cccnc1)c1cc(C(C)=O)c2cccnc2c1O` (stereo not drawn), the growth is 62.8% in experiment [1]; 22.3% in [2]; 43.9% in experiment [3]; 13.6% in [4]; 14.5% in experiment [5]; 20.5% in [6]. The growth in [7] was 56.6%; in experiment [8], 20.8%; in experiment [9], 25.1%; in experiment [10] it was 52.5%; in [11], 38.2%; in experiment [12], 21.7%. Moreover, the growth in [13] is 40%; in experiment [14], 19.6%; in experiment [15], 31.9%; in experiment [16], 36.7%; in experiment [17], 17.1%; in experiment [18], 69.6%. Besides, the growth in experiment [19] was 30.4%.

As for `C=C(C)C(=O)O[C@H]1C[C@@]2(C)OC(=CC2=O)/C(C)=C\[C@H]2OC(=O)C(=C)[C@H]12`, the growth is -28% (active) in [1]; 21.1% in experiment [2]; -88.9% (active) in experiment [4]; -76.3% (active) in experiment [20]; -11.7% (active) in [5]; 5.49% (active) in [6]. Moreover, the growth was 21% in experiment [7]; -31.8% (active) in experiment [8]; -4.17% (active) in experiment [9]; -19.6% (active) in experiment [10]; -15.3% (active) in experiment [11]; 4.8% (active) in experiment [12]. For the same compound, the growth in experiment [13] was -56.4% (active); in experiment [14], 36.1%; in [15], 77%; in [16], 7.34% (active); in experiment [17], -72.1% (active); in experiment [18] it was 21.9%. For the same compound, the growth in experiment [19] was 15.7%.

On to `CCC(C)[C@H]1OC(=O)[C@H](C(C)C)N(C)C(=O)[C@@H](C(C)C)OC(=O)[C@H](C(C)C)N(C)C(=O)[C@@H](C(C)CC)OC(=O)[C@H](C(C)C)N(C)C1=O` (stereo partly drawn), for which the growth in [1] was -14.6% (active); in [2] it was 20.5%; in experiment [3], 4.12% (active); in experiment [4] it was -13.6% (active); in [20] it was -8.95% (active); in experiment [5] it was 7.98% (active). Also, the growth is -2.54% (active) in experiment [7]; 9.05% (active) in experiment [8]; -24.2% (active) in [9]; 7.44% (active) in [10]; 11.6% in experiment [12]; 13.4% in experiment [13]. The growth was 10.5% in experiment [14]; -15.3% (active) in [15]; 25.8% in [16]; 18.3% in [17]; 32.9% in [18]; 2.47% (active) in [19].

As to `C=C(C)C(=O)O[C@H]1C[C@@]2(C)OC(=CC2=O)/C(CO)=C\[C@H]2OC(=O)C(=C)[C@H]12`, the growth in experiment [1] was -23.7% (active); in experiment [2] it was -5.67% (active); in experiment [4], -90.1% (active); in experiment [20], -88.1% (active); in experiment [5] it was -42.1% (active); in experiment [6], -75.1% (active). Moreover, the growth was -3.55% (active) in experiment [7]; -44% (active) in experiment [8]; -28% (active) in experiment [9]; -38.5% (active) in [10]; -25.6% (active) in experiment [11]; 8.5% (active) in [12]. For the same compound, the growth in experiment [13] is -56.5% (active); in [14], 17.4%; in experiment [15], 81.6%; in experiment [16], -36% (active); in [17] it was -93.6% (active); in experiment [18], 17.2%. Further, in experiment [19], the growth is 11.6%.

For the compound `O=C1c2c(O)cc(O)cc2O[C@@H](c2ccc(O)cc2)[C@@H]1c1c(O)cc(O)c2c(=O)cc(-c3ccc(O)c(O)c3)oc12`, the growth in [1] is 117%; in experiment [2] it was 91.9%; in experiment [3], 105%; in experiment [4] it was 97.3%; in [5] it was 85%; in experiment [7] it was 120%. Moreover, the growth in [8] is 114%; in [9], 121%; in experiment [10], 103%; in [11], 100%; in experiment [12], 101%; in experiment [13], 98.6%. The growth in [14] was 97.8%; in experiment [15], 86.5%; in [16], 101%; in experiment [17], 106%; in [19] it was 95.7%.

For the compound `CC(=O)Nc1nc2c(s1)C1=CC[C@H]3[C@@H]4CC[C@H](C(C)=O)[C@@]4(C)CC[C@@H]3[C@@]1(C)CC2`, the growth in [1] is 56.2%; in [2], 68.7%; in experiment [3] it was 86.4%; in experiment [4] it was 65.4%; in experiment [5], 77.6%; in [6], 80.3%. Moreover, the growth was 74.5% in experiment [7]; 49% in experiment [8]; 1.44% (active) in [9]; 59.4% in experiment [10]; 78.6% in experiment [12]; 80.6% in experiment [13]. The growth in [14] is 80.5%; in experiment [15], 59.9%; in experiment [17], 74.8%; in [18] it was 33.8%; in experiment [19], 81.6%.

Values taken from PubChem BioAssay (NCI).
